# Laboratory results from PubChem BioAssay AID1347043 (National Center for Advancing Translational Sciences (NCATS), 2019).
# The campaign covered roughly 76,000 compounds. About 1,900 (2.5%) were called active. A call without a number means that no potency is given here. Another 5% or so got no clear call; they are omitted. The call rests on the fitted dose curve; in most records, active means well fitted inhibition curve with a large enough effect; inconclusive means small, poorly fitted or top-dose-only effect; inactive means flat fitted curve, though single readings scatter. Many of the other results were omitted from the sample, so actives are more common in it than they were.
# Target: Luciferin 4-monooxygenase (Photinus pyralis) (UniProt P08659)
# Assay: Firefly luciferase inhibition profiling of diverse chemical library using quantitative high-throughput screening; further: nearly all actives have a fitted effect of over 65% in size
# Settings: purified P. pyralis luciferase, luminescence, biochemical; series mostly up to 115 µM
# Description: Firefly (Photinus pyralis) luciferase is one of the most commonly used transcriptional reporters for a number of reasons. It is considered one of the more dynamically responsive reporters - that is, responsive to changes in reporter transcription - as it requires no post-translational modifications and is enzymatically active directly after protein synthesis (Wood, 1998). Additionally, the half-life of the luciferase protein is short relative to other reporter-gene products (Wood, 1995). Whereas reporters with long half-lives potentially allow for increased signal due to accumulation of reporter-gene product, once accumulated in the cell, dynamic changes in reporter-gene expression may be difficult to detect(Fan and Wood, 2007; Almond et al., 2004). It has been shown that wild-type P. pyralis luciferase has a half-life of approximately four hours in mammalian cells (Thompson et al., 1991). Firefly luciferase reporter-gene assays are also generally considered one of the most sensitive assay types (Wood, 1995; Wood, 1998). Although light produced in a bioluminescence reaction is of lower intensity than that produced during fluorescence emission, this is offset by little to no background light inherent to luminescent assays. Thus the luciferase reporter can be expressed at much lower levels than fluorescent proteins while still providing robust signal. However, it was initially observed, in 1991, by Thompson et al., that compounds that resemble the substrates of firefly luciferase (FLuc) can act as competitive inhibitors of the enzyme, and that these compounds, upon interaction with luciferase in the cell, can actually stabilize the protein and increase its half-life. Accumulated intracellular FLuc protein can be measured as an increase in luminescence signal, upon addition of detection reagents (which contain high concentrations of FLuc substrates) commonly used in high-throughput screening. In cell-based reporter gene assays that use FLuc as the reporter gene to quantitate the potential influence of a given compound against the target biology, this apparent increase in luminescence can mistakenly be interpreted as identification of a compound that is active against the target of interest. FLuc inhibitory compounds that stabilize the FLuc protein will give an identical read-out, making it difficult to distinguish compounds that are active against the target from those active against FLuc. In summary, the results generated here constitutes a valuable resource for the scientific community and provides insight on identifying compounds with inhibitory activity for the commonly-used reporter, firefly luciferase. References: -Almond, B., Zdanovsky, A., Zdanovskaia, M., Ma, D., Stecha, P., Paguio, A., Garvin, D., and Wood, K. (2004). Introducing the Rapid Response Reporter Vectors. Promega Notes 87, 18-22. -Fan, F., and Wood, K.V. (2007). Bioluminescent assays for high-throughput screening. Assay Drug Dev Technol 5, 127-136. -Thompson, J.F., Hayes, L.S., and Lloyd, D.B. (1991). Modulation of firefly luciferase stability and impact on studies of gene regulation. Gene 103, 171-177. -Wood, K.V. (1998). The chemistry of bioluminescent reporter assays. Promega Notes 65, 14-20. -Wood, K.V. (1995). Marker proteins for gene expression. Curr Opin Biotechnol 6, 50-58.
# Reagents: 50mM Tris acetate, pH 7.5; 10mM Mg acetate; 10uM D-luciferin (Sigma #L9504); 10uM ATP; 0.01% Tween-20; 0.05% BSA; 10nM P. pyralis luciferase (Sigma #L9506) Control compounds used were two known firefly luciferase inhibitors (compounds (2) and (5) in Auld et al., 2010), and DMSO. Assay Summary: Three microliters containing firefly luciferase substrates in buffer (final concentrations: 50mM Tris acetate, pH 7.5, 10mM Mg acetate, 0.01% Tween-20, 0.05% BSA, 10uM D-luciferin, and 10uM ATP) are dispensed into each well of a Greiner white, solid-bottom 1536-well format plate using a flying reagent dispenser (FRD). […]
# Luciferin 4-monooxygenase (Photinus pyralis), sequence (P08659 whole entry, looked up): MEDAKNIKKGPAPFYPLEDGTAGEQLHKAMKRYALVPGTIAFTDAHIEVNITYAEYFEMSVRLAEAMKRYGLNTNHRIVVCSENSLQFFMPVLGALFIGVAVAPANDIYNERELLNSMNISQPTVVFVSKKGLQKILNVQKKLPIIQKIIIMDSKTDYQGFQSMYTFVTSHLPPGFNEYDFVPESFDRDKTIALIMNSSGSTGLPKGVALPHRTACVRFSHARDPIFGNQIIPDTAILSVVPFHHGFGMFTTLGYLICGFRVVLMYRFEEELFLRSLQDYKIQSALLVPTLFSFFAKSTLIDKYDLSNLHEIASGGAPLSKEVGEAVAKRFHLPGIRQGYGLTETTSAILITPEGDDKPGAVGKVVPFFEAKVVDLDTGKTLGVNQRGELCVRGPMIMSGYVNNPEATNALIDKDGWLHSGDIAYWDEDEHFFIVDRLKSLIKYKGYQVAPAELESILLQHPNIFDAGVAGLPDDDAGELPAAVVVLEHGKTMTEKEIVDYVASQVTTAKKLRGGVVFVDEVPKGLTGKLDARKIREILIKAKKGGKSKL
row,SMILES,Potency
1,COc1ccc(CN2CCc3oc(C)c(C(=O)NC(C)Cn4ccc(C)n4)c3C2)cc1 (stereo not given),inactive
2,CC(C)NC(=O)C1COC2(CCN(C(=O)c3ccccc3Cl)CC2)N1C(=O)c1ccccc1 (stereo not given),inactive
3,O=C([C@@H]1C[C@H](Oc2ccccc2)CN1C(=O)CN1CCCCCC1)N1CCCC1,inactive
4,CC[C@H]1CN(C(=O)Nc2ccccc2)CC[C@H]1CC(=O)Nc1ccccc1,inactive
5,C=CCN1C(=O)[C@@H]2C[C@@H](NC(=O)c3ccncc3)CCN2C1=O,inactive
6,CNC(=O)[C@@H]1CN(C(=O)Cc2c[nH]c3ccccc23)C[C@H]1COC,inactive
7,Cc1ccc(C(=O)N[C@H]2CO[C@H]3[C@@H]2OC[C@@H]3n2nnnc2Oc2ccc(-n3ccnc3)cc2)cc1,inactive
8,O=C(c1cc(-c2ccccc2)n[nH]1)N1CC2CC(C1)[C@H]1CCCC(=O)N1C2 (stereo not given in full),inactive
9,Cn1cnnc1CC1CCN(c2nnnn2-c2ccccc2)CC1,inactive
10,Cc1noc(-c2cccc(OC3CN(C(=O)c4ccco4)C3)c2)n1,inactive
11,CC(C)Oc1cccc(-c2nc(C(=O)NCc3ccc(F)cc3)cs2)c1,inactive
12,CCN1C(=O)CCN(C(=O)CCc2ccc(OC)cc2)CC12CCOCC2,inactive
13,CCN1CCN(C(=O)C23CCCC=C2N(C2CCCC2)C(=O)CC3)CC1 (stereo not given),39.8 µM (active)
14,CCc1cccc(C)c1NC(=O)Cn1ccn2nc(-c3ccc(F)cc3)c(CO)c2c1=O,inactive
15,Cc1c(-c2ccc(F)cc2)[nH]c2ccc(CNC(=O)c3ccc(CO)o3)cc12,inactive
16,COc1cccc(C(=O)N2CCC(C(NC(=O)c3ccccc3C)C(=O)NCC(C)C)CC2)c1 (stereo not given),inactive
17,Cc1ccc(C(=O)NC2CCN(c3cc(-c4cccs4)[nH]n3)C2)cc1 (stereo not given),inactive
18,O=C(NC1CCN(c2cc(-c3ccc(Cl)cc3)[nH]n2)C1)c1c[nH]c2ccccc12 (stereo not given),inactive
19,Cc1ccc(CN2CC[C@@](C)(O)[C@H](N3CCCC3)C2)s1,inactive
20,CC(C)Oc1ccc(CNC(=O)C2Cn3cccc3C(=O)N2Cc2cccnc2)cc1 (stereo not given),inactive
21,COc1ccccc1Nc1cnc2ccc(-c3ccc(OC)c(OC)c3)nn12,inactive
22,COc1ccc(-c2cc(N3CCCC(NC(=O)c4ccsc4)C3)n[nH]2)cc1 (stereo not given),14.1 µM (active)
23,O=C1CN(Cc2ccc(-c3ccccc3)cc2)CCN1c1cc(Cl)ncn1,inactive
24,O=C([C@@H]1C[C@@H](O)[C@H](O)[C@@H]2NC(=S)N(c3ccc(OC(F)(F)F)cc3)[C@@H]21)N1CCCCC1,14.1 µM (active)

row,SMILES,Potency
1,C=CCN(C)C(=O)[C@@H](C)C1CC[C@@]2(C)Cc3sc(Nc4c(Cl)cccc4Cl)nc3[C@@H](C)[C@@H]2[C@H]1O (stereo not given in full),inactive
2,CN1c2cc(C(=O)Nc3ccccc3)ccc2C(=O)N2CCCCCC21 (stereo not given),6.31 µM (active)
3,Cc1cccc(-c2cc(C3CCN(S(=O)(=O)c4cccc(C#N)c4)CC3)[nH]n2)c1,inactive
4,CN(C)c1ccc(C(=O)N2CCN(C(=O)c3nnn4c3COC(c3ccc(Cl)cc3)C4)CC2)cc1 (stereo not given),inactive
5,CNc1nc(C(=O)NCc2ccc3[nH]c(-c4ccc(F)cc4)c(C)c3c2)cs1,12.6 µM (active)
6,Cc1cccc(-c2cccc(NC(=O)C3CCCN(C(=O)CC(F)(F)F)C3)c2)c1 (stereo not given),11.2 µM (active)
7,CC(=O)N(C1CC1)C1CCOC2(CCN(C(=O)CCc3ccccc3)CC2)C1 (stereo not given),inactive
8,N#Cc1cc2c(nc1N1CCN(C3CCCC3)C(CCO)C1)CCCC2 (stereo not given),inactive
9,CN(C)C[C@@H]1CN(C)C[C@H]1NC(=O)c1ccnnc1,inactive
10,Cc1cc(C)cc(C(=O)Nc2ccc3c(N4CCCC4)ncnc3c2)c1,inactive
11,Cn1cccc1CN1CCC(N2CCC[S+]2(=O)[O-])CC1,inactive
12,Cc1ccc(C2Cn3nnc(C(=O)N4CCN(C(=O)COc5cccc(C)c5)CC4)c3CO2)cc1 (stereo not given),inactive
13,CCCc1noc(-c2cn(C3CCN(C(=O)c4ccc(C)s4)CC3)nn2)n1,inactive
14,COc1ccc(C2Cn3cnc(C(=O)N4CCC(C(=O)Nc5cc(C)cc(C)c5)CC4)c3CO2)cc1 (stereo not given),inactive
15,COCCOCC(=O)N1CCCC(c2nc(-c3ccccc3)no2)CCNC(=O)CC1 (stereo not given),inactive
16,Cc1ncoc1C(=O)N1CCCn2ccnc2C1c1ccccc1 (stereo not given),inactive
17,COc1ccc(Nc2nc(-c3cccc(OC)c3OC)no2)cc1,22.4 µM (active)
18,O=C(c1ccc2c(c1)[nH]c(=O)n2C1CCC(O)CC1)N1CCc2ccccc2C1 (stereo not given),inactive
19,CCCN1C(=O)Cc2cc(C(=O)NC3CC3)ccc21,inactive
20,COc1ccc(C2Cn3nnc(C(=O)N4CCN(C(=O)c5cccc(Cl)c5)CC4)c3CO2)cc1 (stereo not given),inactive
21,O=C(NCC1Cn2cccc2C(=O)N1Cc1ccccc1)c1ccc(F)cc1 (stereo not given),inactive
22,O=C(c1ccccc1)N1CCCC(c2noc(COc3ccccc3)n2)C1 (stereo not given),inactive
23,CCCCc1nc2cc(C(=O)N3CCCC3c3cc(C(C)C)on3)ccc2o1 (stereo not given),inactive
24,COCc1nc(C2CC(NC(=O)c3cc(-c4ccsc4)n[nH]3)C2)cc(=O)[nH]1 (stereo not given),28.2 µM (active)

row,SMILES,Potency
1,O=C(NCc1cccs1)c1ccc2c(c1)OCCN(c1ccccc1)C2,inactive
2,Cc1ccc(C(=O)N2CC(N(Cc3cccnc3)CC(C)C)C2)s1,inactive
3,c1c[nH]c(CNC[C@H]2Cn3ccnc3CO2)n1,inactive
4,O=C(Nc1ccccc1)N1CCN2C(=O)N(Cc3ccc(F)cc3)C[C@H]2C1,50.1 µM (active)
5,CC(C)CCN1CCC2(CC1)CC(=O)c1ccc(Cl)cc1O2,44.7 µM (active)
6,O=C(c1ccoc1)N1CCN(C(=O)c2nnn3c2COC(c2ccc(Cl)cc2)C3)CC1 (stereo not given),inactive
7,CCn1c(CN(C)C)nnc1C1CCN(Cc2ccc(-n3ccnc3)cc2)CC1,inactive
8,CC(C)C(=O)N1CCCC(c2nc(-c3ccccc3)no2)CCNC(=O)CC1 (stereo not given),inactive
9,COc1cccc(-c2cc(C(=O)NCc3cc(C)on3)c3c(c2)N(C)CCO3)c1OC,inactive
10,CN1N=C(C(=O)N2CCC(CCC(=O)Nc3ccc4c(c3)OCCO4)CC2)CCC1=O,inactive
11,COc1ccc(S(=O)(=O)N2CCc3c(C(=O)NCc4ccncc4)cccc32)cc1,inactive
12,CCNC(=O)C1C(c2cccc(NC(=O)c3ccc(OC)cc3)c2)OC(=O)N1Cc1ccc(C)cc1 (stereo not given),11.2 µM (active)
13,Cc1cccc(S(=O)(=O)N2CCc3c(C(=O)NC(C)C)cccc32)c1,inactive
14,CC(C)CCN1C(=O)CC[C@]2(C(=O)N3CCN(CC(C)C)CC3)CCCC[C@@H]12,inactive
15,COCc1noc(-c2ccc(NCCN3CCNC3=O)nc2)n1,inactive
16,CC(C)NC(=O)N1Cc2[nH]cnc2C[C@H]1c1nc(-c2ccc(Cl)cc2)no1,inactive
17,O=C(CCCc1ccccc1)N1CCC2(CC1)CC(O)CCO2 (stereo not given),5.62 µM (active)
18,O=C(Nc1ccccc1)c1nc2c(o1)CCN(Cc1cccc(Cl)c1)CC2,1.58 µM (active)
19,O=C(NC1CCN(c2cc(-c3ccc(F)cc3)[nH]n2)C1)c1ccc2c(c1)OCO2 (stereo not given),inactive
20,CC1(c2noc(C3CCOCC3)n2)CCN(Cc2ccc(OCC(N)=O)cc2)CC1,inactive
21,COc1ccccc1-c1cn(C)c(=O)n2cc(COc3ccc(C(=O)O)cc3)nc12,inactive
22,Cc1cccn2c(CC(=O)NCC3CCN(c4cnn(C)c(=O)c4)C3)cnc12 (stereo not given),inactive
23,CC(=O)Nc1cccc(-c2nnc3n2CCCC3)c1,inactive
24,O=C(NCCc1ccccc1)c1ccc2c(c1)OCCN(CCC(F)(F)F)C2,39.8 µM (active)

row,SMILES,Potency
1,COc1ccc(CN2CCOc3nc(-c4cc(F)cc(OC)c4)ncc3C2=O)cc1,28.2 µM (active)
2,Cn1cccc1C(=O)N1CCCC(c2nc(-c3ccccc3)no2)CCNC(=O)CC1 (stereo not given),inactive
3,N#Cc1ccc(O[C@@H]2COCC[C@H]2NC(=O)CCCn2cccn2)cc1,inactive
4,CCC1(N2CCN(C(=O)c3ccc(N(C)C)cc3)CC2)CCN(S(C)(=O)=O)C1 (stereo not given),inactive
5,CN(C)Cc1cn2c(=O)n(C)cc(-c3cccc(OCc4ccccc4)c3)c2n1,inactive
6,COc1ccc(CN2C[C@H]3CN(Cc4ccc(NC(C)=O)cc4)CCN3C2=O)cc1,inactive
7,COc1ccc(CN2CCC3(CC2)CC(=O)c2ccc(Cl)cc2O3)cc1,inactive
8,COCCCN(CCC(=O)N1CCC(C)CC1)C(=O)c1cc(C)oc1C,inactive
9,COc1ccc(-c2ncc3c(n2)OCCN(Cc2ccccc2)C3=O)cn1,15.8 µM (active)
10,COCCNC(=O)CCc1c(C)nn(-c2ccccc2)c1Oc1ccccc1F,inactive
11,O=C(Nc1ccccc1)N1CCC2(CC1)CC(Cc1ccccc1)=NO2,inactive
12,COc1ccc(-c2cc(N3CCC(NC(=O)c4ccc(N(C)C)cc4)C3)n[nH]2)cc1 (stereo not given),inactive
13,O=C(Cn1cccc1-c1nc(-c2ccc(F)cc2)no1)Nc1cc(F)cc(F)c1,inactive
14,O=C(NC1CCCN(c2cc(-c3ccc(F)cc3)[nH]n2)C1)c1ccc(Br)cc1 (stereo not given),inactive
15,COc1ccc(C)cc1NC(=O)Nc1cccc(-c2ccc(N3CCCCC3)nn2)c1,0.282 µM (active)
16,CC(C)CCN1C(=O)CC[C@]2(C(=O)N3CCN(C)CC3)CCCC[C@@H]12,inactive
17,CC(C)NC(=O)N1CCN2C(=O)N(Cc3ccc(F)cc3)C[C@H]2C1,inactive
18,CCCNC(=O)C(NC(=O)c1cccc(OC)c1)C1CCN(C(=O)c2ccccc2F)CC1 (stereo not given),inactive
19,O=C(NC1CCN(c2cc(-c3ccc(F)cc3)[nH]n2)C1)c1cc2ccccc2[nH]1 (stereo not given),6.31 µM (active)
20,NC(=O)c1cccc(-c2ncc3c(n2)OCCN(Cc2ccccc2)C3=O)c1,inactive
21,CN(C)c1cccc(-c2ncc3c(n2)OCCN(Cc2ccc(F)cc2F)C3=O)c1,inactive
22,O=C(NC1CCCN(c2cc(-c3ccc(Cl)cc3)[nH]n2)C1)c1ccncc1 (stereo not given),12.6 µM (active)
23,COc1ccc(C2Cn3nnc(C(=O)N4CCN(C(=O)c5ccc(C)cc5C)CC4)c3CO2)cc1 (stereo not given),inactive
